Broadly, the Inhibition is the relative decrease from the control value, in per cent.

For the experiment, the system named is HepG2. Briefly: GSK_TCMDC: Percent inhibition of human HepG2 cell line. Test compounds present at 10uM. Type of experiment: functional.
`CCOc1ccccc1CNc1nccc(NCc2ccc(Cl)cc2Cl)n1` registered an Inhibition of 26%.

For `FC(F)(F)c1ccc2[nH]ccc(=NN=Cc3ccccc3Cl)c2c1`, the Inhibition is 0%.

Turning to `CCCc1cc(=O)[nH]c(-n2nc(C)cc2NC(=O)c2cc3ccccc3o2)n1`, the Inhibition is 39%.

For `O=C(N[C@@H](CC1CCCCC1)C(=O)NCCN1CCCCC1)c1ccc(O)c(-c2cccc(C(F)(F)F)c2)c1`, the Inhibition is 0%.

Consider `O=C(NCC1CCC(C(=O)NC2CCCc3ccccc32)CC1)c1ccc(O)c(-c2ccc(Cl)c(Cl)c2)c1` (centres undefined), for which the Inhibition is listed as 0%.

Take `O=C(O)C(F)(F)F.O=S(=O)(NCCN1CCCC1)c1cccc(-c2ccc(CNCc3ccccc3)cc2)c1`: the Inhibition was found to be 54%.

As to `COc1ccc(NS(=O)(=O)c2ccccc2Br)cc1N1CCN(C)CC1.Cl`, the Inhibition is 2%.

In turn, `O=C(Cc1ccccc1)NC1(c2ccccc2)CCN(CCc2c[nH]c3ccc(F)cc23)CC1` displayed an Inhibition of 29%.

`COc1ccc2ccc(F)c(CC(=O)N3CCOC(CNCc4cccc(-c5ccsc5)n4)C3)c2n1` (centres undefined) registered an Inhibition of 1%.

In the case of `O=C(O)C(F)(F)F.c1ccc(CNCc2ccc(-c3cccc(-c4nc5ccccc5[nH]4)c3)cc2)cc1`, the Inhibition is 55%.

`O=C(Nc1ccccc1F)NC1CCN(c2ccnc(Nc3ccc(F)cc3)n2)C1` (centres undefined) came in with an Inhibition of 0%.

In turn, `O=C(O)C(F)(F)F.c1cc(-c2ccc(CNCc3ccc(-c4csnn4)cc3)cc2)cc(-c2nc3ccccc3[nH]2)c1` showed an Inhibition of 60%.

`CCCc1c(C(=O)Nc2ccc3c(c2)CCN(C2CCC2)CC3)cnn1-c1ccc(Cl)cc1.O=C(O)C(F)(F)F` yielded an Inhibition of 64%.

Molecule `O=C(Nc1cccc(-c2nn3ccccc3c2-c2ccnc(Nc3cccc(C(F)(F)F)c3)n2)c1)c1c(F)cccc1F` came in with an Inhibition of 43%.

Turning to `COc1ccc(OCCn2cc(C(=O)c3ccco3)c3ccccc32)cc1`, the Inhibition was 17%.

Consider `O=C(O[C@@H]1CN[C@H](C#Cc2cc3ncnc(Nc4ccc5c(cnn5Cc5cccc(F)c5)c4)c3s2)C1)N1CCCC1`, for which the Inhibition was 9%.

In turn, `CC[C@H](N/C(=N\c1ccc(-c2ccccc2)cc1)Nc1ccc(C#N)cc1O)c1ccccc1` displayed an Inhibition of 0%.

`CCN(CC)CC(O)c1cc(-c2ccc(C)cc2)nc2c(C)cc(C)cc12.Cl` (centres undefined): the Inhibition is 3%.

Turning to `COc1ccc(/N=[N+](\[O-])c2ccccc2/[N+]([O-])=N/c2ccc(OC)cc2)cc1`, the Inhibition came out at 13%.

The molecule `COc1ccc(C(=O)N2CCC(CN3CCOC(c4ccccc4)(c4ccccc4)C3)CC2)cc1` yielded an Inhibition of 19%.

`C=CCOC(=O)N1CCC(CNCc2cccc(-c3ccc(-c4nc5cccc(C)c5[nH]4)cc3)c2)C1.O=C(O)C(F)(F)F` (centres undefined) returned an Inhibition of 24%.

Molecule `c1cc(Nc2nccc(-c3cnn4ncccc34)n2)cc(-c2cnco2)c1` showed an Inhibition of 54%.

With `Cc1ccc(O)cc1Nc1c(C(N)=O)cnc2ccc(-c3cncs3)cc12`, the Inhibition is 21%.

As to `O=C(Nc1ccc(CN2CCN(S(=O)(=O)c3cccc(Cl)c3)CC2)cc1)c1cccs1.O=C(O)C(F)(F)F`, the Inhibition is recorded as 9%.

(Values after ChEMBL document CHEMBL1157539, “Thousands of chemical starting points for antimalarial lead identification” (Nature, 2010).)
